Experimental data as given in PubChem BioAssay AID1466 (National Center for Advancing Translational Sciences (NCATS), 2008).
About 10 (0.005%) of roughly 200,000 compounds were called active. About 8% were inconclusive and are not listed. Calls come from the whole dose curve; as a rule, active = well fitted inhibition curve with a large enough effect; inconclusive = small, poorly fitted or top-dose-only effect, or effect the other way, or another doubt; inactive = no such curve, though single readings can be large or run the other way. A selection follows.

What follows are compounds tested against Lysosomal alpha-glucosidase (Homo sapiens) (UniProt P10253) (assay: qHTS Assay for Inhibitors of Human alpha-Glucosidase as a Potential Chaperone Treatment of Pompe Disease). Conditions: purified human GAA, 4-MU-alpha-glucoside fluorescence; series mostly up to 76.9 µM.
Procedure, shortened: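 Read-out is 4-methylumbelliferone fluorescence (Ex 365/Em 440 nm) after NaOH/glycine stop at pH 10. Enzyme 4 nM, substrate 400 uM, pH 5.0 citrate buffer, 20 min room temperature; AC50 from Hill-equation concentration-response.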
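Note: plate controls were uninhibited enzyme wells for no effect and no-enzyme background for full effect.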

Activity change, negative = inhibition, inactive:
COc1ccc(OC)c(NC(=O)CN(Cc2ccc(Cl)cc2)S(C)(=O)=O)c1
O=C(N/N=C/c1ccccn1)c1cccnc1 -6.66% [at 15.4 µM]
CCOC(=O)c1cnc2c(c(C)nn2CC)c1Cl
CCc1nc(C)cn1S(=O)(=O)c1cc([N+](=O)[O-])ccc1Cl
O=[N+]([O-])c1ccc(F)cc1Oc1nc(-c2cccnc2)nc2ccccc12
COc1ccc(/C=C/C2=CC(C)(C)NC(=S)N2)c(OC)c1
COc1ccccc1C1CCN(C(=S)Nc2ccc(Br)cc2)CC1 -8.72% [at 15.4 µM]
Cc1ccc(-c2nn(-c3cccc(F)c3)cc2CNCCc2ccncc2)o1
Brc1ccc2nc(N3CCCC3)sc2c1
COc1ccc(Cl)cc1N(CC(=O)N1CCCCC1)S(C)(=O)=O
Cn1nc(C(F)(F)F)cc1-c1ccc(/C=C(\C#N)C(=O)c2cccc(C(F)(F)F)c2)s1
COc1ccc(C(=O)Nc2ccc(NC(=O)C(C)C)nc2)cc1
CC1Cc2ccccc2N1C(=O)CSc1nnc(C2CC2)n1C (configuration not stated)
Cc1nnsc1C(=O)NCc1c(F)cccc1Cl
Cc1cc(Cl)ccc1NNC(=O)c1snnc1C
COc1cc(C)c(S(=O)(=O)N2CCOCC2)c(C)c1C
COc1ccccc1/C=C/C=N/NC(=O)CN1CCN(Cc2ccccc2)CC1
Cc1ccc(NC(=O)CSc2nnc(CNC(=O)c3ccccc3F)o2)cc1
COc1cccc(NCCC(=O)c2cccc([N+](=O)[O-])c2)c1
CC(C)N(Cc1ccccc1)C(=O)COC(=O)c1cnccn1
O=C1Nc2ccc([N+](=O)[O-])cc2C1=Nc1cccc(CO)c1
COc1cc(/C=C2/C(=O)ON=C2C)ccc1OCc1cccc(F)c1
CCCCS(=O)c1snnc1C (configuration not stated)
COc1ccc(-c2nc(N)sc2C2(O)C(=O)Nc3c(Br)cc(F)cc32)cc1OC (configuration not stated)
COc1ccccc1NC(=O)c1cc(Cl)nc2ccccc12 -0.703% [at 15.4 µM]
Cc1c(C(=O)Nc2ccccc2)sc2nc3n(c(=O)c12)CCCCC3
Cc1noc(C)c1COc1ccc2ccc(=O)oc2c1
O=C(CO/N=C/c1ccc(OC(F)F)cc1)NCc1ccc(F)cc1
COCc1cc(=O)[nH]c(-c2ccc(C(F)(F)F)cc2)n1
CC1CC(C)CN(C(=O)CSc2ccsc2[N+](=O)[O-])C1 (configuration not stated)
O=C(c1ccc(=O)oc1)N1CCC(C(O)(c2ccccc2)c2ccccc2)CC1
O=C(/C=C/c1ccccc1[N+](=O)[O-])OC1CCCCC1=O (configuration not stated)
CCOc1ccc(C(CC(=O)O)n2cnnn2)cc1OC (configuration not stated)
Cc1cc(=O)[nH]c(S)c1C#N 1.79% [at 15.4 µM]
Cc1c(Cl)cccc1NC(=S)N(Cc1ccccc1)Cc1cccnc1
C=C(C)CNC(=S)Nc1ccc(S(=O)(=O)Nc2cnc3ccccc3n2)cc1
N/C(=N\OC(=O)Cc1ccc([N+](=O)[O-])cc1)c1ccccn1
COc1cccc(OC)c1CN(C)C(=O)c1cnccc1C(F)(F)F -1.85% [at 15.4 µM]
CCS(=O)(=O)C1=NSC2=NC(=O)/C(=C\c3cc(C)n(-c4cccc(OC)c4)c3C)C(=N)N21
CC1CC(=O)Nc2ccccc2N1S(=O)(=O)c1cccs1 (configuration not stated)
Cc1nc(N2CCCCC2)sc1C=O
Cc1cc(C)nc(NC(=O)/C=C/c2ccc(Cl)cc2)n1
COc1ccc(N2C(=O)C3C(C2=O)C(C(=O)c2ccccc2)N2CCCC32)cc1 (configuration not stated) -6.45% [at 15.4 µM]
Cc1ccc(OC(=O)c2c(C)nn(-c3ccccc3)c2C)cc1
NS(=O)(=O)c1ccc(NC(=O)COC(=O)CCc2c[nH]c3ccccc23)cc1
COc1ccc(CN(Cc2ccc(OC)cc2)C(=O)c2cccs2)cc1
CCC(=O)N(Cc1cc2ccccc2[nH]c1=O)c1ccc(OC)cc1
O=C(Nc1cccnc1)c1cccc(S(=O)(=O)N2CCCC2)c1
CCOC(=O)NNc1cc(C(F)(F)F)ccn1 -7.1% [at 15.4 µM]
CN(C)c1ccc(/C=C/C(=O)c2ccc(O)cc2)cc1[N+](=O)[O-]
COC(=O)c1noc(C)c1-c1ccnn1C(=O)c1ccc(Cl)cc1
CN(CCC1CCOCC1)Cc1cn[nH]c1-c1ccc(-c2ccccc2)cc1
CCOC(=O)C1CCN(c2ncnc3c2c(-c2ccccc2)cn3-c2ccc(C)cc2)CC1
CCOC(=O)c1sc(NC(=O)CSc2nc(O)c(Cc3ccccc3)c(=O)[nH]2)nc1C
Cc1cc(=O)oc2c(C(=O)c3ccccc3)c(OCC(N)=O)ccc12
Cc1cc(C)cc(OCC(=O)O/N=C(\N)Cc2ccc([N+](=O)[O-])cc2)c1
COC(=O)c1cc(NC(=O)c2ccco2)ccc1N1CCOCC1
CCc1ccc(NC(=O)N2CCN(c3ccccc3)CC2)cc1
C=CCN(c1ccccc1C(=O)NCC(=O)OCC)S(=O)(=O)c1ccc(C)cc1
CNC(=O)COC(=O)c1cc(-c2ccc(OC)cc2)nc2ccccc12
COCCCNC(=S)NCCNc1nc2cc(C)c(C)cc2cc1C#N
C/[N+]([O-])=C\c1ccc([N+](=O)[O-])o1
COc1ccc(O)c(C(=O)c2cnc3c(c2)c(-c2ccc(F)cc2)c(C#N)c(=O)n3C)c1
CN(C)S(=O)(=O)c1ccc(NC(=O)COC(=O)Cn2[nH]c(=O)c3ccccc3c2=O)cc1
Cc1ccc(CN(Cc2cccnc2)C(=S)Nc2cc(Cl)ccc2C)cc1
Cc1ccccc1NCC(=O)N/N=C\c1ccc([N+](=O)[O-])s1
COc1cccc(NC(=O)C(Sc2nnnn2C)c2ccccc2)c1 (configuration not stated)
Cc1cc(C(=O)N/N=C\C(Br)=C\c2ccccc2)c(C)o1
COc1ccc(NC(=O)CSc2ncnc3[nH]ncc23)cc1 5.07% [at 15.4 µM]
COc1cc(C(F)(F)F)c(C(=O)N(C)c2ccc(Cl)cc2)cn1
O=C(CP(=O)(c1ccccc1)c1ccccc1)N1CCOCC1
S=C(Nc1ccc(Br)cc1Cl)NC1CCN(Cc2ccccc2)CC1
CC(NC(=S)Nc1ccc(OC(F)F)cc1)c1ccc(F)cc1 (configuration not stated)
CS(=O)(=O)c1ccc2nc(NC(=O)c3ccc(N4CCCC4=O)cc3)sc2c1
CCOCCCNC(=O)C(NC(=O)c1ccccc1O)c1ccccc1 (configuration not stated)
O=C(C1CCN(S(=O)(=O)c2ccc(Br)s2)CC1)N1CCN(C2CCCCC2)CC1
Cc1cc(-c2nc(C)c(-c3nnc(SCC(=O)Nc4ccccc4)n3C)s2)no1 3.88% [at 15.4 µM]
CNc1ccc([N+](=O)[O-])cc1C(=O)O
CSCC[C@H](NC(=O)NC1CCCC1)C(=O)O -5.49% [at 15.4 µM]
Cc1ccc(-c2cc(C(=O)NN)n[nH]2)o1
Cc1cccc(C)c1NC(=O)C1CCCN1C(=O)OC(C)(C)C (configuration not stated)
Cc1ccc(/C=N/NC(=O)CSc2ccccn2)o1 0.179% [at 15.4 µM]
CCCCCCCCCCCCC(NC(C)=O)(C(=O)OCC)C(=O)OCC
O=C(NCC1CCCO1)c1cc(-c2ccccc2)nc2ccccc12 (configuration not stated) -10.8% [at 15.4 µM]
FC(F)(F)c1cccc(-c2nc(COc3ccc(Cl)cc3Cl)no2)c1
COc1ccc(N2CCN(C(=O)CNS(=O)(=O)c3ccc(C)c(C)c3)CC2)cc1
C/C(=N\Nc1ncc(Cl)cc1Cl)c1cccs1
Cc1onc(C(=O)NN)c1C(=O)N1CCN(C(c2ccccc2)c2ccccc2)CC1
CCOc1ccc2sc(NS(=O)(=O)c3ccc(N)cc3)nc2c1
CCn1c(SCc2ccccc2)nc2c(c1=O)SCC2
Nc1ccccc1Sc1cc(Cl)nnc1Cl
Cc1cccc(CSc2nc3c(c(=O)n2C)SCC3)c1
